An excerpt weighted towards active compounds, which were near 0.47% of everything screened.
UDG counterscr: Primary qHTS assay for inhibitors of Activation Induced Cytidine Deaminase (AID): UDG Counterscreen signal. Uracil-DNA glycosylase. 0.14% of 91,000 active. FRET deamination/UDG coupled assay, UDG read, 4 h. Potency, µM (series often up to 115 µM), for the others: at the highest dose activity change, negative = inhibition, usual class: inhibitors. AID 1347430, 2020; also: nearly all actives have a fitted effect of over 65% in size
AID inhibitor: Primary qHTS assay for inhibitors of Activation Induced Cytidine Deaminase (AID): AID signal | Single-stranded DNA cytosine deaminase (Homo sapiens), Q9GZX7 | AID deamination FRET fluorescence, UDG-coupled, 4 h | Potency, µM (highest dose often 115 µM), usual class: inhibitors | 0.32% of 91,000 active | AID 1347428, 2020; also: nearly all actives have a fitted effect of over 25% in size
Target sequence (Q9GZX7 whole entry, looked up): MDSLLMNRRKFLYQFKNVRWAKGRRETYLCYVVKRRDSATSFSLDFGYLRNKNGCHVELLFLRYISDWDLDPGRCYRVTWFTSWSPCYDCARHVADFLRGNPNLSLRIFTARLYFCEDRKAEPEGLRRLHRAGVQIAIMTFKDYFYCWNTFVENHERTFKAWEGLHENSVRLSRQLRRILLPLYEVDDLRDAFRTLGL
* hit, by the source's call; i = inactive; ? = inconclusive; [ ] = remark or other dose. Calls follow the shape of the dose curve; as a rule, active = well fitted curve in the direction sought with a large enough effect; inconclusive = small, poorly fitted or top-dose-only effect, or another doubt; inactive = no such curve, though single readings can be large; an effect the other way counts as inactive or inconclusive. % is scaled to controls: 0 for no effect and ±100 for the full control effect; potency is read from the fitted curve at half-maximal effect.

SMILES	UDG counterscr	AID inhibitor
CC(C)(Oc1ccccc1)C(=O)Nc1ccccc1C#N	-8%	i
O=C(Nc1cccc(Cl)c1)c1c(NC(=O)C(F)(F)F)sc2c1CCCC2	-2%	?
Cc1ccc(Cn2ccnc2SCC(=O)Nc2ccc3c(c2)OCCO3)cc1	-13%	i
O=Cc1cc(O)c(Br)cc1Br	1%	i
Cc1cccc(OCC(=O)N(Cc2ccc(N(C)C)cc2)Cc2ccco2)c1C	-18%	?
NC(=O)c1ccc(NC(=O)c2cn(Cc3ccccc3)nc2-c2ccc(Cl)cc2)cc1	-13%	i
COc1cc(C(c2c(C)[nH][nH]c2=O)c2c(C)[nH][nH]c2=O)ccc1OC(=O)c1ccccc1OC	-14%	?
CC(C)(C)c1ccc(-c2nc(SCCOc3ccc(Cl)cc3)n3[nH]c(=O)cc3n2)cc1	-5%	?
Cc1ccc(CSC2=Nc3ccccc3C3=NC(CCC(=O)NCc4cccs4)C(=O)N23)cc1 (stereo unspecified)	-1%	89µM*
COc1ccccc1NC(=O)CSC1=Nc2ccccc2C2=NC(CC(=O)NCCc3ccccc3)C(=O)N12 (stereo unspecified)	-9%	i
CC(C)(C)OC(=O)N1CCC(c2c(C(=O)N3CCC(c4ccccc4)C3)cnn2-c2cccc(Cl)c2)CC1 (stereo unspecified)	?	40µM*
O=C(c1ccc2c(Cl)c3c(nc2c1)CCCC3)N1CCN(c2cccc(C(F)(F)F)c2)CC1	1%	i
Cc1ccc(N2NC3(CCCCC3)NC2=S)cc1	-11%	i
O=C(NCC#Cc1ccccc1)c1ccc2nccnc2c1	-4%	i
O=C(NCc1ncc(-c2ccccc2)o1)c1ccc(F)cc1	1%	i
COc1ccc(C(=O)NCC(c2cccnc2)N2CCc3ccccc32)cc1 (stereo unspecified)	-15%	100µM*
CCOC(=O)c1cccc(NC(=O)c2oc3c(c2C)-c2nn(CC)cc2CC3)c1	?	40µM*
Fc1ccc(CNc2nc(-c3ccccc3)cc(C(F)(F)F)n2)cc1	-21%	45µM*
CNC(=O)c1ccc(CN(C(=O)Cn2c(C)cc3ccccc32)C2CC2)cc1	1%	i
CCC(C(=O)Nc1cc(OC)ccc1OC)n1nc(-c2ccccc2)c2c(c1=O)CCCC2 (stereo unspecified)	-22%	28µM*
Cc1ccc2nc(Cl)c3cc(C(=O)NCCCN(C)Cc4ccccc4)sc3c2c1	79µM*	?
Cc1ccc(Cl)cc1N1CCN(CCCNC(=O)c2ccc3nc(N4CCCCC4)sc3c2)CC1	-4%	?
CN(C)c1oc(-c2ccco2)nc1S(=O)(=O)c1ccc(Cl)cc1	-3%	i
O=C(CC1N=C2c3ccccc3N=C(SCc3ccc(Cl)cc3)N2C1=O)NC1CCCCC1 (stereo unspecified)	26%	i
O=C(C1=C(O)C(=O)N(c2nc3ccc(Cl)cc3s2)C1c1ccco1)c1ccco1 (stereo unspecified)	-5%	50µM*
SMILES	UDG counterscr	AID inhibitor
CC(NC(=O)c1ccco1)C(=O)Nc1nc(-c2ccc3ccccc3c2)cs1 (stereo unspecified)	-6%	i
CCc1ccc(C(=O)COc2c(C)cc(Br)cc2Cl)cc1	-4%	i
COc1ccc(N2CCN(C(=O)Cn3ncc4c3-c3cc(C)ccc3OC4)CC2)cc1	-16%	i
COc1ccc(CCNC(=O)Cn2c(=O)c3cccn3c3ccc(F)cc32)cc1OC	8%[57.5 µM]	79µM*
CCOc1ccc(NC(=O)CC2Nc3cccc4cccc(c34)NC2=O)cc1 (stereo unspecified)	?	50µM*
CC1CC(NC(=O)C2CCC2)CC(C)(C)C1 (stereo unspecified)	-2%	i
O=C(NCCc1ccccc1Cl)c1sc2ncccc2c1-n1cccc1	-1%	35µM*
CCCCNC(=O)C1CCCN(Cc2nc(-c3ccc(Cl)cc3)oc2C)C1 (stereo unspecified)	?	i
COc1cccc(N2CCN(C(=O)c3ccc4c(Cl)c5c(nc4c3)CCCC5)CC2)c1	-13%	20µM*
CN1CCN(c2nc3c(S(=O)(=O)c4ccc(Cl)cc4)nnn3c3ccsc23)CC1	-16%	?
N#Cc1ccccc1OCc1csc(-c2ccccc2)n1	89µM*	?
CC1CCN(c2nc3c(S(=O)(=O)c4ccccc4)nnn3c3ccc(Cl)cc23)CC1	-14%	?
COc1cccc(/C=C(\C#N)c2nc3ccccc3c(=O)[nH]2)c1OC	0%	i
CN(Cc1ccc(C(=O)NCC(F)(F)F)cc1)C(=O)C1CCN(C(=O)C2CC2)CC1	-5%	i
CCOc1ccc(NC(=O)/C=C/c2cccc3ccccc23)cc1	-2%	i
O=C1c2ccccc2C(=O)c2c(NCCc3ccc(O)cc3)ccc(NCCc3ccc(O)cc3)c21	-27%	?
COc1ccc(Cl)cc1NC(=O)CSC1=Nc2ccccc2C2=NC(CC(=O)NC3CCCCC3)C(=O)N12 (stereo unspecified)	11%	32µM*
Cc1ccc(C(=O)N(Cc2ccco2)C2CC2)cc1C	13%	i
COc1cccc(-c2nn(C)c3sc(C(=O)N4CCN(c5cccc(C)c5)C(C)C4)cc23)c1 (stereo unspecified)	?	40µM*
C=C(C)COc1ccc2c(=O)c(Oc3ccc(C(=O)OCC)cc3)coc2c1	4%	i
Cc1nc2cc(NC(C)C(=O)Nc3c(C)cccc3C)ccc2o1 (stereo unspecified)	2%	i
[N-]=[N+]=Nc1ccc(C(=O)CSC[C@H](NC(=O)CC[C@H](N)C(=O)O)C(=O)NCC(=O)O)cc1	-6%	89µM*
O=C(Nc1ccccc1C1CC1)C1CC1	-2%	i
Oc1ccc(NCc2ccccc2OCc2ccc(Cl)cc2)cc1	-11%	32µM*
COc1ccc(CNC(=O)CCC(=O)N2CC3CCCN3c3ccccc32)c(OC)c1 (stereo unspecified)	-5%	i
SMILES	UDG counterscr	AID inhibitor
Cc1ccc(SCCNC(=S)Nc2cccc(Cl)c2C)cc1	0%	i
COc1ccc(S(=O)(=O)Nc2nc3ccccc3nc2NCc2ccccc2OC)cc1	10%	i
Cc1cccc(N2CCN(C(=O)c3cc4c(=O)n(C)c5ccccc5c4s3)CC2C)c1 (stereo unspecified)	-10%	i
CCc1ccc(NC(=O)CSc2nc(C)c(C(=O)Nc3ccc(Cl)cc3)c(-c3ccc(OC)cc3)c2C#N)cc1	89µM*	?
COc1cccc(CNC(=O)CC(c2ccc(C)cc2)N2Cc3ccccc3C2=O)c1 (stereo unspecified)	2%	?
COc1cc2c(=O)c(S(=O)(=O)c3ccc(C)cc3)cn(Cc3cccc(C)c3)c2cc1OC	-19%	40µM*
CC(NC(=O)c1nccnc1N)c1ccccc1Br (stereo unspecified)	-11%	i
Cc1ccc(C)c(N2CCN(C(=O)C3CCN(Cc4nc(-c5cccc(Cl)c5)oc4C)CC3)CC2)c1	89µM*	i
CCn1c2ccccc2c2cc(NC(=O)COc3cc(C)ccc3C)ccc21	?	i
Cc1cnc2c(S(=O)(=O)N3CCN(CC(F)(F)F)CC3)cccc2c1	-1%	i
Cc1ccc(C2=NN(C(=O)c3ccco3)C(c3ccc4nccnc4c3)C2)cc1 (stereo unspecified)	-3%	i
CCc1c(C(=O)NCCC23CC4CC(CC(C4)C2)C3)csc1C	-5%	i
O=C(NCc1cccs1)c1ccc(CSc2nc3ccncc3n2Cc2ccccc2F)cc1	5%	79µM*
CCOc1ccc(Nc2cc(C)nc3ccc(Cl)cc23)cc1	-2%	i

Screening results (PubChem BioAssay)
